Laboratory results reported in PMC11006913.
Where a chain is given by its changes, count along the chain named.

Tests used:
Assay in all cases: PBM; 200 nM protein, PBS
Details in all cases: dsDNA, one strand shown
CRX [1] = target: CRX (Homo sapiens, UniProt O43186 26-111)
VENTX [2] = target: T1, VENTX (Homo sapiens, UniProt O95231 78-163, R121Q)
T1 sequence: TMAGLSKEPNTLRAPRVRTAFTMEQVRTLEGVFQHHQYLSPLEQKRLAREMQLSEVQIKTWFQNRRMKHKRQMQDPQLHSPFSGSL

SIX6 [3] = target: T2, SIX6 (Homo sapiens, UniProt O95475 114-200, L167I)
T2 sequence: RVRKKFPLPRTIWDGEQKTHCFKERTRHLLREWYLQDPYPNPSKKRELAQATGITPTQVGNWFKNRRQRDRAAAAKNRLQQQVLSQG

VENTX [4] = target: T3, VENTX (Homo sapiens, UniProt O95231 78-163)
T3 sequence: T1 sequence with Q44R

SIX6 [5] = target: T4, SIX6 (Homo sapiens, UniProt O95475 114-200, L143V)
T4 sequence: T2 sequence with L30V, I54L

HOXC10 [6] = target: HOXC10 (Homo sapiens, UniProt Q9NYD6 254-340)
SIX6 [7] = target: T5, SIX6 (Homo sapiens, UniProt O95475 114-200, H141N)
T5 sequence: T2 sequence with H28N, I54L

SIX6 [8] = target: T6, SIX6 (Homo sapiens, UniProt O95475 114-200, T165P)
T6 sequence: T2 sequence with T52P, I54L

VENTX [9] = target: T7, VENTX (Homo sapiens, UniProt O95231 78-163, Y115F)
T7 sequence: T1 sequence with Y38F, Q44R

SIX6 [10] = target: T8, SIX6 (Homo sapiens, UniProt O95475 114-200, L167M)
T8 sequence: T2 sequence with I54M

SIX6 [11] = target: T9, SIX6 (Homo sapiens, UniProt O95475 114-200, L143M)
T9 sequence: T2 sequence with L30M, I54L

SIX6 [12] = target: T10, SIX6 (Homo sapiens, UniProt O95475 114-200, L143I)
T10 sequence: T2 sequence with L30I, I54L

SIX6 [13] = target: T11, SIX6 (Homo sapiens, UniProt O95475 114-200, T165G)
T11 sequence: T2 sequence with T52G, I54L

SIX6 [14] = target: T12, SIX6 (Homo sapiens, UniProt O95475 114-200, T139Q)
T12 sequence: T2 sequence with T26Q, I54L

CRX [15] = target: CRX (Homo sapiens, UniProt O43186 26-111, E42D)
MSX2 [16] = target: MSX2 (Homo sapiens, UniProt P35548 130-214, R199I)
SIX6 [17] = target: T13, SIX6 (Homo sapiens, UniProt O95475 114-200, T165A)
T13 sequence: T2 sequence with T52A, I54L

HOXC10 [18] = target: HOXC10 (Homo sapiens, UniProt Q9NYD6 254-340, K271E)
MSX2 [19] = target: MSX2 (Homo sapiens, UniProt P35548 130-214)
SIX6 [20] = target: T14, SIX6 (Homo sapiens, UniProt O95475 114-200, L167V)
T14 sequence: T2 sequence with I54V

SIX6 [21] = target: T15, SIX6 (Homo sapiens, UniProt O95475 114-200)
T15 sequence: T2 sequence with I54L

SIX6 [22] = target: T16, SIX6 (Homo sapiens, UniProt O95475 114-200, T165I)
T16 sequence: T2 sequence with T52I, I54L

MSX2 [23] = target: MSX2 (Homo sapiens, UniProt P35548 130-214, F161Y)
CRX [24] = target: CRX (Homo sapiens, UniProt O43186 26-111, R41L)
HOXB9 [25] = target: HOXB9 (Homo sapiens, UniProt P17482 171-250, T197M)
HOXA2 [26] = target: HOXA2 (Homo sapiens, UniProt O43364 129-215, R185T)
HOXB9 [27] = target: HOXB9 (Homo sapiens, UniProt P17482 171-250)
ALX3 [28] = target: ALX3 (Homo sapiens, UniProt O95076 139-225, N203Q)
HOXA2 [29] = target: HOXA2 (Homo sapiens, UniProt O43364 129-215, R185K)
ALX3 [30] = target: ALX3 (Homo sapiens, UniProt O95076 139-225)
ALX3 [31] = target: ALX3 (Homo sapiens, UniProt O95076 139-225, L168Q)
HOXB9 [32] = target: HOXB9 (Homo sapiens, UniProt P17482 171-250, R186Q)
ALX3 [33] = target: ALX3 (Homo sapiens, UniProt O95076 139-225, L168V)
HOXA2 [34] = target: HOXA2 (Homo sapiens, UniProt O43364 129-215, Y150S)
ALX3 [35] = target: ALX3 (Homo sapiens, UniProt O95076 139-225, N203S)
HOXA2 [36] = target: HOXA2 (Homo sapiens, UniProt O43364 129-215)
Chain of HOXA2 (Homo sapiens, UniProt O43364 129-215) (O43364 129-215): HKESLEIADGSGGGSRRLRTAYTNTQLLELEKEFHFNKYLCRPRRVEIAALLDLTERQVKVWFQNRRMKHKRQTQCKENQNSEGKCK

Chain of CRX (Homo sapiens, UniProt O43186 26-111) (O43186 26-111): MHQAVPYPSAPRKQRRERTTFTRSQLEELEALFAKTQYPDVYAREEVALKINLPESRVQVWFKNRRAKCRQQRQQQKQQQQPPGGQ
Chain of CRX (Homo sapiens, UniProt O43186 26-111, E42D) (O43186 26-111 E42D): as the sequence (O43186 26-111) above, with E17D counted along it
Chain of CRX (Homo sapiens, UniProt O43186 26-111, R41L) (O43186 26-111 R41L): as the sequence (O43186 26-111) above, with R16L counted along it
Chain of ALX3 (Homo sapiens, UniProt O95076 139-225) (O95076 139-225): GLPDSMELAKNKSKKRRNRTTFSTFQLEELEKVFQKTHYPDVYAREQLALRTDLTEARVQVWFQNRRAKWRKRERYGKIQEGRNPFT
Chain of ALX3 (Homo sapiens, UniProt O95076 139-225, N203Q) (O95076 139-225 N203Q): as the sequence (O95076 139-225) above, with N65Q counted along it
Chain of HOXB9 (Homo sapiens, UniProt P17482 171-250) (P17482 171-250): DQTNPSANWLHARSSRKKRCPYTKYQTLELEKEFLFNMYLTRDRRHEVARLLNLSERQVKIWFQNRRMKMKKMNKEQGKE
Chain of MSX2 (Homo sapiens, UniProt P35548 130-214, F161Y) (P35548 130-214 F161Y): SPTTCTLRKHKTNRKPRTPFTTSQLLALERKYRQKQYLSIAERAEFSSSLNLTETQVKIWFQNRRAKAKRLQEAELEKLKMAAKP
Chain of MSX2 (Homo sapiens, UniProt P35548 130-214, R199I) (P35548 130-214 R199I): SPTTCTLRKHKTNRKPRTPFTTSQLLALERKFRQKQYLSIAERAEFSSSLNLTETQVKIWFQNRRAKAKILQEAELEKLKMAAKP
Chain of HOXA2 (Homo sapiens, UniProt O43364 129-215, R185T) (O43364 129-215 R185T): as the sequence (O43364 129-215) above, with R57T counted along it
Chain of ALX3 (Homo sapiens, UniProt O95076 139-225, L168V) (O95076 139-225 L168V): as the sequence (O95076 139-225) above, with L30V counted along it
Chain of HOXC10 (Homo sapiens, UniProt Q9NYD6 254-340, K271E) (Q9NYD6 254-340 K271E): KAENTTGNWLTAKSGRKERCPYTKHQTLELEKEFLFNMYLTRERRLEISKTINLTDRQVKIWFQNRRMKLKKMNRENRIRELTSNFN
Chain of HOXA2 (Homo sapiens, UniProt O43364 129-215, Y150S) (O43364 129-215 Y150S): as the sequence (O43364 129-215) above, with Y22S counted along it
Chain of HOXB9 (Homo sapiens, UniProt P17482 171-250, R186Q) (P17482 171-250 R186Q): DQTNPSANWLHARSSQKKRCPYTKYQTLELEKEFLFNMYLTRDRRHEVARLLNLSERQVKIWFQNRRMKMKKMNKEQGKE
Chain of ALX3 (Homo sapiens, UniProt O95076 139-225, N203S) (O95076 139-225 N203S): as the sequence (O95076 139-225) above, with N65S counted along it
Chain of MSX2 (Homo sapiens, UniProt P35548 130-214) (P35548 130-214): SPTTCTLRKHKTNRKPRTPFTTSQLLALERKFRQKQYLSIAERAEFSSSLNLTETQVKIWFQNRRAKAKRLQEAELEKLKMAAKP
Chain of ALX3 (Homo sapiens, UniProt O95076 139-225, L168Q) (O95076 139-225 L168Q): as the sequence (O95076 139-225) above, with L30Q counted along it
Chain of HOXB9 (Homo sapiens, UniProt P17482 171-250, T197M) (P17482 171-250 T197M): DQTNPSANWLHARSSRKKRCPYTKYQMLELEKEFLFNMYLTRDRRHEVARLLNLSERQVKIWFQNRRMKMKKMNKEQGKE
Chain of HOXA2 (Homo sapiens, UniProt O43364 129-215, R185K) (O43364 129-215 R185K): as the sequence (O43364 129-215) above, with R57K counted along it
Chain of HOXC10 (Homo sapiens, UniProt Q9NYD6 254-340) (Q9NYD6 254-340): as the sequence (Q9NYD6 254-340 K271E) above, with E18K counted along it

CGGATGAG
binding signal (CRX [1]): 9.93 upbm affinity estimate (log intensity, higher = more binding, comparable within an allelic series)

CTGCTGGC
binding signal (CRX [1]): 8.31 upbm affinity estimate (log intensity, higher = more binding, comparable within an allelic series)
binding signal (VENTX [2]): 7.75 upbm affinity estimate (log intensity, higher = more binding, comparable within an allelic series)
binding signal (SIX6 [3]): 8.86 upbm affinity estimate (log intensity, higher = more binding, comparable within an allelic series)
binding signal (VENTX [4]): 7.86 upbm affinity estimate (log intensity, higher = more binding, comparable within an allelic series)
binding signal (SIX6 [5]): 8.74 upbm affinity estimate (log intensity, higher = more binding, comparable within an allelic series)
binding signal (HOXC10 [6]): 9.92 upbm affinity estimate (log intensity, higher = more binding, comparable within an allelic series)
binding signal (SIX6 [7]): 8.87 upbm affinity estimate (log intensity, higher = more binding, comparable within an allelic series)
binding signal (SIX6 [8]): 8.81 upbm affinity estimate (log intensity, higher = more binding, comparable within an allelic series)
binding signal (VENTX [9]): 7.71 upbm affinity estimate (log intensity, higher = more binding, comparable within an allelic series)
binding signal (SIX6 [10]): 8.92 upbm affinity estimate (log intensity, higher = more binding, comparable within an allelic series)
binding signal (SIX6 [11]): 8.85 upbm affinity estimate (log intensity, higher = more binding, comparable within an allelic series)
binding signal (SIX6 [12]): 8.83 upbm affinity estimate (log intensity, higher = more binding, comparable within an allelic series)
binding signal (SIX6 [13]): 8.91 upbm affinity estimate (log intensity, higher = more binding, comparable within an allelic series)
binding signal (SIX6 [14]): 8.84 upbm affinity estimate (log intensity, higher = more binding, comparable within an allelic series)
binding signal (CRX [15]): 8.3 upbm affinity estimate (log intensity, higher = more binding, comparable within an allelic series)
binding signal (MSX2 [16]): 9.25 upbm affinity estimate (log intensity, higher = more binding, comparable within an allelic series)
binding signal (SIX6 [17]): 8.81 upbm affinity estimate (log intensity, higher = more binding, comparable within an allelic series)
binding signal (HOXC10 [18]): 9.97 upbm affinity estimate (log intensity, higher = more binding, comparable within an allelic series)
binding signal (MSX2 [19]): 9.22 upbm affinity estimate (log intensity, higher = more binding, comparable within an allelic series)
binding signal (SIX6 [20]): 8.93 upbm affinity estimate (log intensity, higher = more binding, comparable within an allelic series)
binding signal (SIX6 [21]): 8.83 upbm affinity estimate (log intensity, higher = more binding, comparable within an allelic series)
binding signal (SIX6 [22]): 8.82 upbm affinity estimate (log intensity, higher = more binding, comparable within an allelic series)
binding signal (MSX2 [23]): 9.31 upbm affinity estimate (log intensity, higher = more binding, comparable within an allelic series)
binding signal (CRX [24]): 8.2 upbm affinity estimate (log intensity, higher = more binding, comparable within an allelic series)

CCAGGGGC
binding signal (CRX [1]): 7.85 upbm affinity estimate (log intensity, higher = more binding, comparable within an allelic series)
binding signal (HOXB9 [25]): 8.38 upbm affinity estimate (log intensity, higher = more binding, comparable within an allelic series)
binding signal (SIX6 [3]): 8.79 upbm affinity estimate (log intensity, higher = more binding, comparable within an allelic series)
binding signal (SIX6 [5]): 8.71 upbm affinity estimate (log intensity, higher = more binding, comparable within an allelic series)
binding signal (SIX6 [7]): 8.85 upbm affinity estimate (log intensity, higher = more binding, comparable within an allelic series)
binding signal (SIX6 [8]): 8.79 upbm affinity estimate (log intensity, higher = more binding, comparable within an allelic series)
binding signal (SIX6 [10]): 8.77 upbm affinity estimate (log intensity, higher = more binding, comparable within an allelic series)
binding signal (SIX6 [11]): 8.78 upbm affinity estimate (log intensity, higher = more binding, comparable within an allelic series)
binding signal (SIX6 [12]): 8.85 upbm affinity estimate (log intensity, higher = more binding, comparable within an allelic series)
binding signal (SIX6 [13]): 8.91 upbm affinity estimate (log intensity, higher = more binding, comparable within an allelic series)
binding signal (HOXA2 [26]): 7.15 upbm affinity estimate (log intensity, higher = more binding, comparable within an allelic series)
binding signal (HOXB9 [27]): 8.33 upbm affinity estimate (log intensity, higher = more binding, comparable within an allelic series)
binding signal (SIX6 [14]): 8.83 upbm affinity estimate (log intensity, higher = more binding, comparable within an allelic series)
binding signal (CRX [15]): 7.94 upbm affinity estimate (log intensity, higher = more binding, comparable within an allelic series)
binding signal (ALX3 [28]): 7.67 upbm affinity estimate (log intensity, higher = more binding, comparable within an allelic series)
binding signal (SIX6 [17]): 8.82 upbm affinity estimate (log intensity, higher = more binding, comparable within an allelic series)
binding signal (HOXA2 [29]): 10.2 upbm affinity estimate (log intensity, higher = more binding, comparable within an allelic series)
binding signal (SIX6 [20]): 8.8 upbm affinity estimate (log intensity, higher = more binding, comparable within an allelic series)
binding signal (ALX3 [30]): 7.59 upbm affinity estimate (log intensity, higher = more binding, comparable within an allelic series)
binding signal (SIX6 [21]): 8.88 upbm affinity estimate (log intensity, higher = more binding, comparable within an allelic series)
binding signal (ALX3 [31]): 7.73 upbm affinity estimate (log intensity, higher = more binding, comparable within an allelic series)
binding signal (SIX6 [22]): 8.84 upbm affinity estimate (log intensity, higher = more binding, comparable within an allelic series)
binding signal (HOXB9 [32]): 8.39 upbm affinity estimate (log intensity, higher = more binding, comparable within an allelic series)
binding signal (ALX3 [33]): 7.75 upbm affinity estimate (log intensity, higher = more binding, comparable within an allelic series)
binding signal (HOXA2 [34]): 10.3 upbm affinity estimate (log intensity, higher = more binding, comparable within an allelic series)
binding signal (CRX [24]): 8.19 upbm affinity estimate (log intensity, higher = more binding, comparable within an allelic series)
binding signal (ALX3 [35]): 7.65 upbm affinity estimate (log intensity, higher = more binding, comparable within an allelic series)
binding signal (HOXA2 [36]): 7.27 upbm affinity estimate (log intensity, higher = more binding, comparable within an allelic series)
